# Values joined by “and” are separate entries in the source; they are usually repeats but may differ in a detail not shown here. Equal entries are not always repeated. The panel holds about 79,000 compounds, 15% with a hit somewhere; the sample as a whole holds those more often. Values without a mark were called inactive. Active and inactive are the calls of the source. Cut-off read from the data, not from the text of the source: active = growth inhibition above about 70%; inactive = the rest.
# Experiments:
# [1] = NCI Yeast Anticancer Drug Screen. Data for the rad50 strain (AID 155);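 note: 0% = growth of vehicle-only cultures of the same strain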; details: S. cerevisiae rad50 strain growth inhibition; at 50.0 µM; stronger effect = higher value
# Method in brief: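 Inhibition values express reduced yeast growth in compound-treated cultures relative to vehicle-treated controls.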
# [2] = NCI Yeast Anticancer Drug Screen. Data for the mec2-1 strain (AID 157); details: S. cerevisiae mec2-1 strain, at 50.0 µM, stronger effect = higher value
# Method in brief: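 Cells of the genetically defined mec2-1 yeast strain are incubated with test compound. Inhibition of growth is calculated against vehicle-treated controls.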
# [3] = NCI Yeast Anticancer Drug Screen. Data for the sgs1 mgt1 strain (AID 161);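 note: 0% = growth of cultures given vehicle only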; details: S. cerevisiae sgs1 mgt1 strain, at 50.0 µM, stronger effect = higher value
# Method in brief: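 Test agents were incubated with a DNA-repair-mutant yeast strain. Growth was then read and compared against vehicle-treated controls.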
# [4] = NCI Yeast Anticancer Drug Screen. Data for the cln2 rad14 strain (AID 165);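 note: 0% = growth equal to vehicle treated cultures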; details: S. cerevisiae cln2 rad14 strain, at 50.0 µM, stronger effect = higher value
# Method in brief: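 The screen exposed genetically defined yeast (cln2 rad14) to test compounds and scored growth inhibition relative to vehicle-treated controls.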
# [5] = NCI Yeast Anticancer Drug Screen. Data for the bub3 strain (AID 167); details: S. cerevisiae bub3 mutant strain, at 50.0 µM, stronger effect = higher value
# Method in brief: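 Steps: expose the mutant yeast strain to compound; grow alongside vehicle-treated cultures; measure growth; express inhibition against the vehicle cultures.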
# [6] = NCI Yeast Anticancer Drug Screen. Data for the mlh1 rad18 strain (AID 175); details: S. cerevisiae mlh1 rad18 strain growth inhibition; at 50.0 µM; stronger effect = higher value
# Method in brief: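 Compound-treated yeast growth, normalised to vehicle controls. Strain bears defined DNA repair mutations.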
Compound,growth inhibition [1],growth inhibition [2],growth inhibition [3],growth inhibition [4],growth inhibition [5],growth inhibition [6]
COc1ccccc1N=Nc1cccc[c]1[Hg][Cl],98.2% (active),99% (active),98.7% (active),98.7% (active),98% (active),98.3% (active)
OC1(CN2CCCCC2)N=C(c2ccccc2)c2ccsc2-n2cccc21 (stereo not given),-19.6%,-22.6%,-25.2%,22.2%,-11.5%,-3%
NC(CCCc1ccc(N(CCCl)CCCl)cc1)C(=O)O (stereo not given),-1.55%,-3.45%,8.75%,-52.7%,-6.15%,-8.3%
NC(CO)Cc1ccccc1 (stereo not given),-1.6% and 0.85%,0.3% and -4%,-1.45% and -4.1%,-21.6% and 4.05%,13.9% and 14.8%,2.05% and -1.35%
CCCCOC(=O)C(O)CF (stereo not given),-25.2%,-10.1%,-0.25%,1.6%,1.05%,-29.6%
O=C(O)C(O)(c1ccccc1)C1CCCCC1 (stereo not given),1% and 8.5%,-19.5% and 5.45%,-2.1% and -8.8%,18.6% and -7.65%,-30.9% and 0.6%,-1.6% and -2.85%
CC1CCC(OC(=O)CCl)CC1 (stereo not given),18.1%,19.4%,13.3%,7.45%,8.95%,-8.75%
CC(C)C(=O)OCC1CCCN2CCCCC12 (stereo not given),26.9%,26.4%,11.9%,19.2%,30.3%,-35.2%
COc1ccc(CC2c3cc(OC)c(OC)cc3CCN2C)cc1OC (stereo not given),-3.6% and -11.2%,-5.2% and -18.4%,-8.1% and -8.4%,-5% and 13.1%,12.7% and -3.45%,8.4% and 1.7%
CSCC(NP1(=O)SC(NN=C(C)C)=NC1(C)C)C(=O)O (stereo not given),4.85%,-3.7%,-26.5%,20.3%,17.6%,-3.45%

# — PubChem BioAssay (NCI)
